High-throughput results (PubChem BioAssay)
TDP1 cell CPT: DT40-hTDP1 cell growth loss with CPT; chicken DT40 Tdp1-/-;hTDP1 cells + 20 nM CPT, ATP luminescence, 48 h; actives 12% (n = 420,000); AID 686979; Potency, µM (top dose mostly 46.2 µM), hits mostly inhibitors; also: nearly all actives have a fitted effect of over 55% in size
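Chicken DT40 Tdp1-/- cells stably complemented with human TDP1 were seeded at 400 cells/well in medium containing 20 nM camptothecin, exposed to pin-transferred compounds, and grown at 37 °C for at least 48 hr. Viability was read as ATP luminescence.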
IL-1B inflam inh: blocks inflammasome-driven IL-1 beta release | THP-1 LPS/ATP IL-1B secretion, AlphaLISA, 16 h; active compounds read low | activity change, % at 57.5 µM | actives 4.7% (n = 360,000) | AID 743279; in the data active = activity change below about -50%; inconclusive = mostly about -30% to -49%
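Secreted IL-1B measured by AlphaLISA bead assay after 16 h compound exposure of THP-1 cells; compounds (final up to 57.5 uM) added 1 h before LPS (250 ng/mL) and ATP (1.25 mM) stimulation; lower signal means less secretion.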
RORg inh: ROR gamma (mouse) transcription inhibition | Drosophila S2 Gal4-RORgamma UAS-luciferase reporter, 20 h | Potency, µM (titrated, usually from 53.6 µM), most hits filed as inhibitors | actives 5.4% (n = 310,000) | AID 2551; also: nearly all actives have a fitted effect of over 60% in size
Target sequence (P51450 whole entry, looked up, the tested form may be a part): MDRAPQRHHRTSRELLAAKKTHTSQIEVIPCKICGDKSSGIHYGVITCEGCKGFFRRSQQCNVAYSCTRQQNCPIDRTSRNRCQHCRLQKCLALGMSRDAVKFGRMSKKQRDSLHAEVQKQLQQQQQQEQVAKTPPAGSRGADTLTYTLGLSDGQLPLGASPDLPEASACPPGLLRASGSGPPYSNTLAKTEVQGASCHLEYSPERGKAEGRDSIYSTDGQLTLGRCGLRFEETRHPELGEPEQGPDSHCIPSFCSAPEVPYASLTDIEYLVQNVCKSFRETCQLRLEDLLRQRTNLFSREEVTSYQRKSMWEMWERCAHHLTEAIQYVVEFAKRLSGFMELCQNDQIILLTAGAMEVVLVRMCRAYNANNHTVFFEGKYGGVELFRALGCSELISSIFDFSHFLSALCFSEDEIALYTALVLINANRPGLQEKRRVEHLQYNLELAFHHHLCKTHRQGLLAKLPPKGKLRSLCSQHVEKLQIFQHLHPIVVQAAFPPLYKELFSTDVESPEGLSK
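Luminescence from a UAS-regulated Photinus luciferase reporter in stably transfected Drosophila Schneider cells is measured; decreased signal marks ROR gamma inhibition. Fusion expression is induced by 700 uM copper sulfate for 20 hr.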
Gal4-VP16 FLuc: Gal4-VP16 reporter inhibition counter-screen | Drosophila S2 Gal4-VP16 UAS-luciferase, luminescence, 20 h | Potency, µM (series often up to 53.6 µM), hits mostly inhibitors | actives 3.5% (n = 310,000) | AID 2546;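 also: Gal4-VP16 expression switched on by copper sulfate through the metallothionein promoter; nearly all actives have a fitted effect of over 50% in size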
DT40 TDP1 no CPT: qHTS for Inhibitors of human tyrosyl-DNA phosphodiesterase 1 (TDP1): qHTS in cells in absence of CPT; Potency, µM (series often up to 46.2 µM), most hits filed as inhibitors; DT40 Tdp1-/- hTDP1 cells, no CPT, ATP luminescence, 48 h; actives 15% (n = 420,000); also: nearly all actives have a fitted effect of over 55% in size
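Stably hTDP1-transfected Tdp1-null chicken DT40 cells were treated with library compounds minus camptothecin and grown for at least 48 hr at 37 °C, after which cellular ATP was quantified by luminescence.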
ELG1 repair inh: inhibitors of ELG1-dependent DNA repair in HEK293T cells | HEK293T ELG1-luciferase reporter, luminescence, 16 h; DNA damage induced by 5-fluorouridine | Potency, µM (doses to about 46.1 µM), hits mostly inhibitors | actives 2.3% (n = 330,000) | AID 504467; also: nearly all actives have a fitted effect of over 55% in size
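5-Fluorouridine DNA damage + compound/DMSO, 2,000 cells/well, 16 h, 37 °C/5% CO2. ONE-Glo, 30 min RT, luminescence. Readout = decrease in reporter signal.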
Hits are given with their value; n = inactive; u = inconclusive; x = no result shown; ! = not confirmed by another sample; [ ] = remark or other dose. An excerpt weighted towards active compounds, which were near 21% of everything screened. Unless noted, calls follow the shape of the dose curve; as a rule, active = well fitted curve in the direction sought with a large enough effect; inconclusive = small, poorly fitted or top-dose-only effect, or another doubt; inactive = no such curve, though single readings can be large; an effect the other way counts as inactive or inconclusive.

SMILES	TDP1 cell CPT	IL-1B inflam inh	RORg inh	Gal4-VP16 FLuc	DT40 TDP1 no CPT	ELG1 repair inh
COc1ccc(C(=O)CCN2CCN(c3ccccc3OC)CC2)cc1	3.7µM	u	n	2.8µM	5.2µM	n
COc1ccccc1C=NNC(=O)C(=O)NN=Cc1ccccc1OC	n	n	x	x	n	x
Cc1ccn2cc(C(=O)Nc3ccc4c(c3)OCCO4)nc2c1	n	-89	1.3µM	4.5µM	n	u
CCCCCN1C(=O)Cn2c(nc3ccccc3c2=O)C1C (stereo not drawn)	n	n	u	n	u	n
Cc1ccc(C)c2[nH]c(=O)c(CN(Cc3nnnn3C3CCCCC3)CC3CCCO3)cc12 (stereo not drawn)	14.6µM	u	n	n	23.1µM	u
C=CCOc1nc2c(c(=O)n(Cc3ccc(Cl)c(Cl)c3)c(=O)n2C)n1C	16µM	n	x	x	23µM	x
O=C(NC12CC3CC(CC(C3)C1)C2)c1cccc([N+](=O)[O-])c1	n	n	n	n	n	n
O=C(COc1ccc(Br)cc1)NNC(=S)NCc1ccccc1	u	n	u	u	u	n
COc1cc(NC(=S)N2CCN(C/C=C/c3ccccc3)CC2)cc(OC)c1	n	n	11µM	u	u	n
CN(CCOc1ccccc1)C(=O)CCc1nc2sc3c(c2c(=O)[nH]1)CCCC3	u	n	n	n	u	n
O=c1c(CCc2ccccc2)nc2cnc(N3CCOCC3)nc2n1CCc1ccccc1	n	x	n	n	n	x
CCSc1nc2c([nH]c3ccccc32)c(=O)n1-c1ccc(F)cc1	20.6µM	x	x	x	u	x
COc1cccc(OCc2cc(/C=N/NC(=O)c3ccn[nH]3)ccc2OC)c1	u	n	n	n	26µM	n
CC1CC(C)CN(C(=O)CNC(=O)c2ccc3ccccc3c2)C1 (stereo not drawn)	n	n	n	n	u	n
COc1cc(OC)cc(-c2nnc(NC(=O)CCS(=O)(=O)c3ccc(F)cc3)o2)c1	u	-65.8	x	x	u	n
COc1cccc2c1cc1c(=O)n(CC(=O)O)nc(C)n12	n	x	x	x	n	x
O=C(O)c1cc(=O)c2ccccc2[nH]1	0.058µM!	n	n	n	n	n
Cc1cc(C(=O)N/N=C/c2ccncc2)c2ccccc2n1	n	n	n	n	n	n
CC1(C)OC(=O)C2=C(C[C@@H](CCc3ccccc3)O[C@H]2CCc2cccc(Cl)c2)O1	u	n	x	x	u	x
COc1ccc(CN2C(=O)CSCC2(C)C(=O)NCc2ccccc2)cc1 (stereo not drawn)	u	u	x	x	n	x
O=C(O)c1ccc(N2C(=O)c3ccc(C(=O)c4cccc([N+](=O)[O-])c4)cc3C2=O)cc1	n	n	n	n	n	n
CNC(=O)COC(=O)c1ccccc1C(=O)c1ccc(Cl)c([N+](=O)[O-])c1	u	-107	n	n	u	u
Cn1nc(C(F)(F)F)c(/C=N/OC(=O)c2ccccc2Cl)c1SCc1ccccc1Cl	u	n	n	n	u	13µM
CCc1nnc(N/N=C\c2ccc(OC(C)=O)c(OC)c2)n1N	n	n	u	u	n	n
CN1CCN(c2ccnc(-c3ccc(N(C)C)cc3)n2)CC1	23µM	x	n	n	23µM	x
SMILES	TDP1 cell CPT	IL-1B inflam inh	RORg inh	Gal4-VP16 FLuc	DT40 TDP1 no CPT	ELG1 repair inh
COc1ccc2oc(=O)c(-c3nnc(N)s3)cc2c1	n	-84	n	n	n	u
COc1ccc(CC2(CO)CCN(Cc3cnc(-c4ccccc4C)nc3)CC2)cc1	u	n	n	n	13µM	u
CC(Oc1ccc(Br)cc1)c1nc2c3ccccc3nc(=S)n2[nH]1 (stereo not drawn)	u	n	0.28µM	1.3µM	15µM	u
Cc1ccc(C(=O)Nc2ccc(N3CCN(C(=O)c4ccco4)CC3)cc2)cc1	n	n	n	n	n	u
O=C(CSc1n[nH]c(-c2ccccc2)n1)NCCCc1ccccc1	u	x	x	x	21µM	x
N#Cc1c(C(F)(F)F)cc(-c2cccs2)nc1SCC(=O)Nc1ccc(Cl)cc1	16.4µM	x	x	x	u	x
COCCNC(=S)N1CCCN(c2nc3cc(C)ccc3cc2C#N)CC1	u	n	n	n	u	u
O=C(NCc1cccc(Cl)c1)C1Cc2c(-c3cccc(F)c3)ccnc2O1 (stereo not drawn)	21µM	n	x	x	26µM	x
CCOc1ccc(Nc2nc3ccccc3n3nnnc23)cc1	u	n	n	n	n	u
COc1ccc(C2CC(c3ccccc3)=NN2C(=O)c2ccc(F)cc2)cc1 (stereo not drawn)	u	-64	n	n	29µM	n
CCc1nc2ccc(C(=O)Nc3cccc(NS(C)(=O)=O)c3)cn2c1N(C)CCCc1ccccc1	u	n	x	x	u	x
O=C(NC1(O)C(=O)c2ccccc2C1=O)c1c(Cl)cccc1Cl	u	n	n	n	26µM	n
CN(C)CC(C)(O)c1ccc2c(c1)CN(Cc1cccn1-c1cccnc1)CCO2 (stereo not drawn)	n[9.04 µM]	x	x	x	n	x
O=C(NCc1ccccn1)c1ccc2ccccc2n1	n	n	3.55µM	10µM	n	u
COP(=O)(OC)c1nc(-c2cccc3ccccc23)oc1NCc1ccccc1	16µM	n	n	u	18µM	u
Cc1cc(C(=O)N2CCCC(N3CCN(c4ccc(F)cc4)CC3)C2)c(C)o1 (stereo not drawn)	23.1µM	n	n	n	18.4µM	u
C/C(=N\NC(=O)c1cc(C)nc2ccccc12)c1ccccn1	1.5µM	n	x	x	0.73µM	u
O=C(Cn1ccnc1)c1ccc(Cl)cc1	n	n	n	n	n	n
CC(Cl)C(=O)NN=C(c1ccccc1)c1ccccc1 (stereo not drawn)	u	n	n	n[10 µM]	n	n
CCCS(=O)(=O)NC(=O)C1(C)CCN(C(=O)/C=C/c2ccccc2)C1 (stereo not drawn)	n	n	x	x	n	x
O=C(C1CCN(c2nnc(N3CCCC3=O)s2)CC1)N1CCN(Cc2ccc3c(c2)OCO3)CC1	n	u	n	n	n	13µM
Cc1nc(CSc2ccccc2)cc(=O)[nH]1	n	n	n	n	n	n
CC(C)Cc1ccc(-c2cc3nc(NCC4CC4)ccn3n2)cc1	21µM	n	x	x	u	x
COc1cccc(OC)c1C1=Nn2c(nnc2-c2ccccc2C)SC1	x	x	n	n	x	x
